Sampled rows, rich in hits. Any-hit rate of the full collection: about 9.3%.
ELG1 repair inh = qHTS screen for small molecules that inhibit ELG1-dependent DNA repair in human embryonic kidney (HEK293T) cells expressing luciferase-tagged ELG1 | HEK293T ELG1-luciferase reporter, luminescence, 16 h; DNA damage induced by 5-fluorouridine | Potency, µM (top dose mostly 46.1 µM), without a hit: at the highest dose activity change, negative = inhibition, most hits filed as inhibitors | hit rate 2.3% among 330,000 | AID 504467, 2011; further: on the % scale 0 is the no-effect control and ±100 the full control effect; nearly all actives have a fitted effect of over 55% in size
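Luminescence from the luciferase reporter, measured 30 min after ONE-Glo reagent at room temperature, was the read-out. Beforehand, 2,000 cells per well were exposed for 16 hr at 37 °C to 5-fluorouridine together with compound or vehicle.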
FLuc modulator = qHTS profiling assay for firefly luciferase inhibitor/activator using purifed enzyme and Km concentrations of substrates (counterscreen for miR-21 project); Luciferin 4-monooxygenase (Photinus pyralis), P08659; purified FLuc, Km substrates, luminescence inhibition; AID 588342, 2011; hit rate 6.9% among 360,000; Potency, µM (highest dose often 57.5 µM), for the others: at the highest dose activity change, negative = inhibition, hits mostly inhibitors;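 further: plate controls were vehicle for no effect and reference inhibitor for full effect; nearly all actives have a fitted effect of over 55% in size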
Target sequence (P08659 whole entry, looked up): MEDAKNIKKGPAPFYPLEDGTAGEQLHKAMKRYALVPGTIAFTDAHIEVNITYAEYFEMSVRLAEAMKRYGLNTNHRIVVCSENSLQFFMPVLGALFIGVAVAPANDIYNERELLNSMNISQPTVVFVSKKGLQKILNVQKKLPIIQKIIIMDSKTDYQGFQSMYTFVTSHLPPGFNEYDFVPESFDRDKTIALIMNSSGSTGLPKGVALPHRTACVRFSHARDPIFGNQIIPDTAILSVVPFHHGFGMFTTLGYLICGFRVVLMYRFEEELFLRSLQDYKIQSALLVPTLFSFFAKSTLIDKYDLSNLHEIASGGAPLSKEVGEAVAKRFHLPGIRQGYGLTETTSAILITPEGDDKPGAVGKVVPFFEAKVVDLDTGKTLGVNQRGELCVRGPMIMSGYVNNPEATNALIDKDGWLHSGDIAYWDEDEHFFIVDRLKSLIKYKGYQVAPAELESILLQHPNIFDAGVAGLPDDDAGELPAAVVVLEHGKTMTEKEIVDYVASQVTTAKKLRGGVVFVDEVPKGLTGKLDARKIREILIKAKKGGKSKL
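Biochemical qHTS of compounds, final roughly 60 µM downward over six points, against 10 nM purified firefly luciferase using Km concentrations of substrates (10 uM D-luciferin, 10 uM ATP) in Tris acetate pH 7.5 buffer; luminescence output.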
SMN2 splice enh = qHTS Assay for Enhancers of SMN2 Splice Variant Expression; HEK293 SMN2-luciferase splicing reporter, luminescence, 30-36 h; Potency, µM (doses to about 46.1 µM), inactives show at the top dose activity change, positive = activation, hits mostly activators; hit rate 2.8% among 210,000; further: % of control where 0% means no effect; nearly all actives have a fitted effect of over 55% in size
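HEK293 cells carry an SMN2 minigene-luciferase reporter in which exon 7 inclusion puts luciferase in frame. Cells were seeded at 2000 cells/well, attached for 10-12 hours, then exposed to compounds for 30-36 hours at 37C before ONE-Glo luminescence.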
ELG1 genotoxic = qHTS screen for small molecules that induce genotoxicity in human embryonic kidney (HEK293T) cells expressing luciferase-tagged ELG1; HEK293T ELG1-luciferase reporter, luminescence, 16 h; Potency, µM (doses to about 46 µM), inactives show at the highest dose activity change, positive = activation, usual class: activators; hit rate 1.3% among 330,000; AID 504466, 2011; further: % of control where 0% means no effect; nearly all actives have a fitted effect of over 60% in size
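Cells (2,000/well) expressing the ELG1-luciferase fusion are dosed by pin tool and kept 16 hr at 37 °C, 5% CO2. Signal comes from ONE-Glo luciferase reagent after 30 min at room temperature.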
NPC1 prom act = qHTS Assay for NPC1 Promoter Activators; Huh7 NPC1 promoter luciferase reporter, 24 h; Potency, µM (top dose mostly 9.22 µM), without a hit: at the top dose activation, usual class: activators; hit rate 2.4% among 320,000; AID 485313, 2010; further: % of control where 0% means no effect; nearly all actives have a fitted effect of over 60% in size
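Stably transfected Huh7 (NPC1 promoter→luciferase), 1500 cells/well in Opti-MEM + 10% FBS, 2 h settle, then compound 24 h at 37 °C. Luminescence after 10 min with Amplite reagent.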
Rab9 prom act = qHTS Assay for Rab9 Promoter Activators; Huh7 Rab9 promoter-luciferase reporter, luminescence, 24 h; Potency, µM (doses to about 9.22 µM), for the others: at the top dose activation, negative = inhibition, most hits filed as activators; hit rate 2.8% among 320,000; AID 485297, 2010; further: % of control where 0% means no effect; nearly all actives have a fitted effect of over 60% in size
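Measured in stably transfected Huh7 cells bearing a Rab9 promoter–luciferase construct: 24 h compound treatment at 37 °C, followed by luminescence detection.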
An asterisk follows results filed as active; ? = inconclusive; nt = not tested or not shown; [ ] = another dose, or the depositor's remark. The call rests on the fitted dose curve; in most records, active means well fitted curve in the direction sought with a large enough effect; inconclusive means small, poorly fitted or top-dose-only effect, or another doubt; inactive means no such curve, though single readings can be large; an effect the other way counts as inactive or inconclusive. Potency means the concentration at half of the fitted maximal effect.

SMILES | ELG1 repair inh | FLuc modulator | SMN2 splice enh | ELG1 genotoxic | NPC1 prom act | Rab9 prom act
Cc1ccc(-n2nc(C(=O)Nc3ccc(C)c(F)c3)c3c4ccccc4n(C)c3c2=O)cc1 | nt | -6% | 4% | nt | nt | nt
CCOc1ccc(-n2c(SCC(=O)Nc3ccc4c(c3)OCCO4)nc3c([nH]c4ccccc43)c2=O)cc1 | nt | 5% | nt | nt | nt | nt
O=C1c2ccccc2NC(c2ccco2)N1/N=C/c1ccco1 (configuration not stated) | ? | -5% | ? | 13% | 22% | ?
Cc1ccc(-n2ncc3c(NC4CCCCC4)ncnc32)cc1Cl | nt | 1.1µM* | nt | nt | nt | nt
CCOC(=O)c1ccc(NC(=O)Oc2ccccc2)cc1 | ? | ? | -5% | 8% | 3% | 19%
O=C(NCc1ccco1)C(c1ccncc1)N(C(=O)Cc1cccs1)c1ccccc1 (configuration not stated) | 4% | 1% | 0% | -2% | -1% | 0%
CCOC(=O)C1CCN(C(=O)c2cc3cc4ccc(OC)cc4nc3o2)CC1 | ? | ? | nt | ? | 0.63µM* | 0.89µM*
COc1cc2ccccc2cc1C(=O)Nc1ccc2oc(-c3cccc(Cl)c3Cl)nc2c1 | nt | -2% | 29% | nt | nt | nt
Cc1ccccc1CSc1ccc(-c2ccc3c(c2)OCO3)nn1 | ? | 7.6µM* | nt | ? | 24% | ?
CC1CCc2c(sc3nc(CSc4ncn[nH]4)[nH]c(=O)c23)C1 (configuration not stated) | ? | 15µM* | nt | 10% | 12% | 18%
O=C(Nc1ccccc1)Nc1ccc(Cl)c([N+](=O)[O-])c1 | ? | 19µM* | -4% | -11% | 13% | 12%
CCC(Sc1nc(C)cc(C)n1)C(=O)Nc1nccs1 (configuration not stated) | 18µM* | -6% | nt | -14% | -14% | -2%
O=C(Nc1nc(=O)n(C(=O)c2cccc(C(F)(F)F)c2)s1)c1ccccc1 | 3% | ? | nt | 0% | 1% | 1%
CCOc1cc2sc(N3CCC(C(=O)Nc4ccc(C(C)C)cc4)CC3)nc2cc1Br | nt | 21µM* | 14µM* | nt | nt | nt
Cc1[nH]nc2c1-c1nc3ccccc3nc1C(C)(C)C2 | 9.2µM* | 2% | -68% | -16% | -4% | -13%
COc1cc(OC)c(NC2=C(c3ccc(C(F)(F)F)cc3)C(=O)c3ccccc32)cc1Cl | nt | -12% | 4% | nt | nt | nt
CCCC(=O)Nc1ccc(-c2csc(NNC(C)=O)n2)cc1 | 7% | -17% | nt | -1% | 0% | 1%
Cc1ccc(SCC(=O)N2CCOCC2)cc1 | ? | ? | 11µM* | ? | 26% | ?
CCCN(CCC)CCCNC(=O)c1cc2c(=O)n(C)c3ccccc3c2s1 | nt | 2% | 1% | nt | nt | nt
COc1ccc(/C=N/NC(=O)CSc2ccccn2)cc1OC | ? | 19µM* | nt | 9% | 13% | 20%
CCn1c(SCC(=O)O)nnc1-c1ccccc1OC | ? | 13µM* | nt | 23µM* | 4.5µM* | 3.2µM*
Cc1ccc(S(=O)(=O)N(C)CCCC(=O)Nc2ccncc2)cc1 | 5.8µM* | 5% | -72% | -18% | -1% | -7%
COc1ccc(NC(=O)c2[nH]ncc2[N+](=O)[O-])cc1 | 28% | ? | -19% | 16% | -25% | 21%
COc1ccc(-c2cc(C)no2)cc1S(=O)(=O)N1CCOc2ccc(C)cc21 | 18% | 1% | nt | 5% | -15% | 1%
COc1ccccc1N1CCN(C2CCCN(C(=O)c3ccoc3C)C2)CC1 (configuration not stated) | -12% | 1% | nt | -4% | -1% | 9%
SMILES | ELG1 repair inh | FLuc modulator | SMN2 splice enh | ELG1 genotoxic | NPC1 prom act | Rab9 prom act
COc1cccc(-c2nc(-c3ccccc3)no2)c1 | ? | ? | 11µM* | ? | ? | ?
COc1ccc(OC)c(C2Nc3nc4ccccc4n3C(C)=C2C(=O)Nc2ccc(C)cc2C)c1 (configuration not stated) | 0% | 6% | 7.9µM* | 1% | -7% | -6%
CC1(C)O[C@@H](CC(=O)O)[C@]23CO[C@H](C(=O)[C@]4(C)C2CC[C@@]2(C)[C@H](c5ccoc5)OC(=O)C5O[C@]524)[C@@H]13 (some centres not stated) | 15% | nt | nt | -1% | nt | nt
CC(=O)Nc1ccc(NC(=O)C(C)OC(=O)CCc2c[nH]c3ccccc23)cc1 (configuration not stated) | ? | 0% | nt | ? | 0% | -4%
O=C(C1CCCN(S(=O)(=O)c2ccc(F)cc2)C1)N(Cc1cccs1)C1CC1 (configuration not stated) | 12µM* | 10% | -51% | -28% | 2% | 6%
CCOC(=O)c1cccc(Nc2nc(-c3cccnc3)nc3ccccc23)c1 | 9.2µM* | -8% | -77% | -18% | -6% | 5%
Brc1ccc(-c2ccc(/C=N/Nc3nc(N4CCOCC4)nc(N4CCOCC4)n3)o2)cc1 | 5.8µM* | -6% | -16% | -6% | -4% | 0%
CCOC(=O)C1=C(C)NC(C)=C(C(=O)OCC)C1C(=O)OCC(=O)N(C)Cc1ccccc1 | ? | nt | nt | 2% | nt | nt
c1ccccc1 | nt | nt | -2% | nt | nt | nt
CCN1C(=O)/C(=C\C=C2/C=CC=CN2CC)SC1=S | ? | 3.8µM* | 5.6µM* | 21µM* | 1.6µM* | 1.4µM*
COc1cccc(C(=O)NCC(=O)OCc2ccc(F)cc2Cl)c1 | 14% | 17µM* | -2% | 1% | 0% | -7%
CCOc1ccc(C(=O)NCC(=O)OCCCOC(=O)CNC(=O)c2ccc(OCC)cc2)cc1 | -8% | ? | nt | 9% | -4% | -2%
CCc1ccc(C(=O)N/N=C(\C)c2ccncc2)s1 | ? | 17µM* | nt | ? | 3.5µM* | 3.2µM*
CC(C)(C)c1ccc(C(=O)Nc2ccc(Cl)cc2)cc1 | ? | ? | 3.5µM* | ? | 2.8µM* | 1.4µM*
